The campaign covered roughly 5,500 compounds. About 2,000 (36%) were called active. Not shown: some 18% with an inconclusive outcome. No stated cut-off is given here; in the data, active means normalized growth mostly below about 0.91 (no sharp cut-off); inconclusive means no clear call, values can overlap the other calls; inactive means mostly above about 0.92. The list shows a part of the results.
Assay: chemical genetic growth profiling, strain panel (AID 1159580);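 further: tested at 20 µM; growth read once vehicle control cultures reached saturation at 30 °C; 1 = growth at the plate median or of vehicle wells; lower values mean less growth of the strain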
Details: growth OD
[1] = S. cerevisiae deletion strains, locus YAL013W, strain DEP1, hits give low values
[2] = S. cerevisiae deletion strains, locus YGR078C, strain PAC10, hits give low values
[3] = S. cerevisiae deletion strains, locus YJR075W, strain HOC1, hits give low values
[4] = S. cerevisiae deletion strains, locus YNL153C, strain GIM3, hits give low values
[5] = S. cerevisiae deletion strains, locus YNL322C, strain KRE1, hits give low values

Measured: normalized growth

COP(=O)(NC(C)=O)SC (centres undefined)
inactive: [1] 1.01 | S. cerevisiae deletion strains, locus YBR021W, strain FUR4, hits give low values 1 | S. cerevisiae deletion strains, locus YBR229C, strain ROT2, hits give low values 1.01 | S. cerevisiae deletion strains, locus YCL029C, strain bik1, hits give low values 1 | S. cerevisiae deletion strains, locus YDL035C, strain GPR1, hits give low values 1.01 | S. cerevisiae deletion strains, locus YDL074C, strain BRE1, hits give low values 1.04 | S. cerevisiae deletion strains, locus YDL101C, strain DUN1, hits give low values 1.01 | S. cerevisiae deletion strains, locus YDL134C, strain PPH21, hits give low values 1.01 | S. cerevisiae deletion strains, locus YDL185W, strain tfp1, hits give low values 1 | S. cerevisiae deletion strains, locus YDL192W, strain arf1, hits give low values 0.996 | S. cerevisiae deletion strains, locus YDR101C, strain arx1, hits give low values 1 | S. cerevisiae deletion strains, locus YDR150W, strain NUM1, hits give low values 0.997 | S. cerevisiae deletion strains, locus YDR162C, strain NBP2, hits give low values 1.04 | S. cerevisiae deletion strains, locus YDR318W, strain mcm21, hits give low values 0.996 | S. cerevisiae deletion strains, locus YDR388W, hits give low values 0.983 | S. cerevisiae deletion strains, locus YDR502C, strain sam2, hits give low values 0.996 | S. cerevisiae deletion strains, locus YEL061C, strain CIN8, hits give low values 1 | S. cerevisiae deletion strains, locus YER110C, hits give low values 0.994 | S. cerevisiae deletion strains, locus YER155C, strain BEM2, hits give low values 1.01 | S. cerevisiae deletion strains, locus YER167W, strain BCK2, hits give low values 0.989 | S. cerevisiae deletion strains, locus YGL078C, strain dbp3, hits give low values 0.994 | S. cerevisiae deletion strains, locus YGL086W, strain mad1, hits give low values 0.994 | S. cerevisiae deletion strains, locus YGL248W, strain PDE1, hits give low values 1 | [2] 1.04 | S. cerevisiae deletion strains, locus YGR135W, strain pre9, hits give low values 1 | S. cerevisiae deletion strains, locus YGR229C, strain SMI1, hits give low values 1.04 | S. cerevisiae deletion strains, locus YGR252W, strain gcn5, hits give low values 0.976 | S. cerevisiae deletion strains, locus YHR030C, strain SLT2, hits give low values 1.01 | S. cerevisiae deletion strains, locus YHR079C, strain IRE1 (second series), hits give low values 0.998 | S. cerevisiae deletion strains, locus YHR094C, strain hxt1, hits give low values 0.991 | S. cerevisiae deletion strains, locus YHR129C, strain ARP1, hits give low values 1.01 | S. cerevisiae deletion strains, locus YHR200W, strain rpn10, hits give low values 1 | S. cerevisiae deletion strains, locus YIL066C, strain RNR3, hits give low values 1.04 | S. cerevisiae deletion strains, locus YIL073C, strain SPO22, hits give low values 1.03 | S. cerevisiae deletion strains, locus YIL125W, strain kgd1, hits give low values 0.997 | S. cerevisiae deletion strains, locus YIR030C, strain dcg1, hits give low values 1 | S. cerevisiae deletion strains, locus YJL095W, strain BCK1, hits give low values 1.01 | S. cerevisiae deletion strains, locus YJL134W, strain LCB3, hits give low values 1 | S. cerevisiae deletion strains, locus YJL168C, strain set2, hits give low values 0.989 | S. cerevisiae deletion strains, locus YJL187C, strain SWE1 (second series), hits give low values 1.01 | S. cerevisiae deletion strains, locus YJR043C, strain POL32, hits give low values 1.02 | [3] 1.03 | S. cerevisiae deletion strains, locus YKL009W, strain mrt4, hits give low values 1.01 | S. cerevisiae deletion strains, locus YKL068W, hits give low values 1.01 | S. cerevisiae deletion strains, locus YKL085W, strain MDH1 (second series), hits give low values 0.997 | S. cerevisiae deletion strains, locus YKL085W, strain MDH1, hits give low values 0.997 | S. cerevisiae deletion strains, locus YKL190W, strain CNB1, hits give low values 1.03 | S. cerevisiae deletion strains, locus YKR001C, strain vps1, hits give low values 0.996 | S. cerevisiae deletion strains, locus YLR039C, strain RIC1, hits give low values 1.05 | S. cerevisiae deletion strains, locus YLR058C, strain SHM2, hits give low values 1.01 | S. cerevisiae deletion strains, locus YLR102C, strain apc9, hits give low values 0.994 | S. cerevisiae deletion strains, locus YLR262C, strain YPT6, hits give low values 1.02 | S. cerevisiae deletion strains, locus YLR268W, strain sec22, hits give low values 0.999 | S. cerevisiae deletion strains, locus YLR330W, strain CHS5, hits give low values 1.01 | S. cerevisiae deletion strains, locus YLR342W, strain FKS1 (second series), hits give low values 1.01 | S. cerevisiae deletion strains, locus YLR371W, strain rom2, hits give low values 1 | S. cerevisiae deletion strains, locus YLR418C, strain cdc73, hits give low values 0.998 | S. cerevisiae deletion strains, locus YML016C, strain PPZ1, hits give low values 1.01 | S. cerevisiae deletion strains, locus YML032C, strain rad52, hits give low values 0.999 | S. cerevisiae deletion strains, locus YML124C, strain tub3, hits give low values 0.997 | S. cerevisiae deletion strains, locus YMR078C, strain ctf18, hits give low values 0.995 | S. cerevisiae deletion strains, locus YMR223W, strain ubp8, hits give low values 1 | S. cerevisiae deletion strains, locus YMR263W, strain SAP30, hits give low values 1.04 | S. cerevisiae deletion strains, locus YMR307W, strain GAS1, hits give low values 1.05 | S. cerevisiae deletion strains, locus YNL067W, strain RPL9B, hits give low values 1.03 | S. cerevisiae deletion strains, locus YNL128W, strain TEP1, hits give low values 1.01 | [4] 1.02 | S. cerevisiae deletion strains, locus YNL233W, strain BNI4, hits give low values 1.01 | S. cerevisiae deletion strains, locus YNL250W, strain rad50, hits give low values 0.986 | S. cerevisiae deletion strains, locus YNL271C, strain bni1, hits give low values 0.993 | S. cerevisiae deletion strains, locus YNL298W, strain CLA4, hits give low values 0.995 | S. cerevisiae deletion strains, locus YNL307C, strain MCK1, hits give low values 0.995 | [5] 1.01 | S. cerevisiae deletion strains, locus YNR052C, strain pop2, hits give low values 0.998 | S. cerevisiae deletion strains, locus YOL006C, strain TOP1, hits give low values 1.05 | S. cerevisiae deletion strains, locus YOL012C, strain htz1 0.88 | S. cerevisiae deletion strains, locus YOL147C, strain pex11, hits give low values 0.988 | S. cerevisiae deletion strains, locus YOR061W, strain CKA2, hits give low values 1.01 | S. cerevisiae deletion strains, locus YOR069W, strain VPS5, hits give low values 1.01 | S. cerevisiae deletion strains, locus YOR136W, strain idh2, hits give low values 1 | S. cerevisiae deletion strains, locus YOR144C, strain elg1, hits give low values 0.995 | S. cerevisiae deletion strains, locus YOR184W, strain ser1, hits give low values 1.01 | S. cerevisiae deletion strains, locus YOR316C, strain cot1, hits give low values 0.999 | S. cerevisiae deletion strains, locus YPL055C, strain LGE1, hits give low values 1.09 | S. cerevisiae deletion strains, locus YPL241C, strain CIN2, hits give low values 1.01 | S. cerevisiae deletion strains, locus YPR119W, strain clb2, hits give low values 0.993 | S. cerevisiae deletion strains, locus YPR141C, strain kar3, hits give low values 0.994 | S. cerevisiae deletion strains, locus YPR163C, strain tif3, hits give low values 0.998 | S. cerevisiae deletion strains, locus YPR167C, strain met16, hits give low values 0.997 | S. cerevisiae deletion strains, strain wtn01, hits give low values 0.993 | S. cerevisiae strains, strain wild type, hits give low values 1.01

c1cnc2c(c1)ccc1cccnc12
active: [1] 0.0762 | S. cerevisiae deletion strains, locus YCL061C, strain MRC1 (second series), hits give low values 0.0542 | S. cerevisiae deletion strains, locus YDR363W, strain ESC2, hits give low values 0.0973 | S. cerevisiae deletion strains, locus YER002W, strain NOP16, hits give low values 0.0834 | [2] 0.109 | [3] 0.0769 | [4] 0.103 | S. cerevisiae deletion strains, locus YNL175C, strain NOP13, hits give low values 0.0953 | S. cerevisiae deletion strains, locus YNL197C, strain WHI3, hits give low values 0.0905 | S. cerevisiae deletion strains, locus YNL224C, strain SQS1, hits give low values 0.123 | [5] 0.0666 | S. cerevisiae deletion strains, locus YOR083W, strain WHI5 (second series), hits give low values 0.0868
inactive: S. cerevisiae deletion strains, locus YAL040C, strain CLN3, hits give low values 1.07

From PubChem BioAssay AID1159580 (chemical genetic matrix, 2015)
